CYP2C9 act: human CYP2C9 activators, primary screen, biochemical, luminescence | recombinant CYP2C9, luciferin-H conversion; hits give high values; factor 1 = untreated enzyme, 0 = blocked | activation factor at 5 µM | 1.4% of 96,000 active;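 active means activation factor of 2 or more for CYP2C9 at a 5 µM dose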;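 further: 0 = sulfaphenazole-blocked wells and 1 = vehicle-only wells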
CYP2C19 inhib: blockers of cytochrome P450 2C19 activity – biochemical, luminescence, ADME assay, primary screen; P33261; CYP2C19 Supersomes, luciferin-H EGE luminescence, 30 min; inhibition, % at 5 µM; 21% of 96,000 active; AID 778, 2007;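 active means CYP2C19 inhibition above a set limit at 5 µM in the primary screen, cut at about 50% in these data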;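 further: plate controls were negative control wells for no effect and 2.5 mM tranylcypromine positive control for full effect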
Target sequence (P33261 whole entry, looked up): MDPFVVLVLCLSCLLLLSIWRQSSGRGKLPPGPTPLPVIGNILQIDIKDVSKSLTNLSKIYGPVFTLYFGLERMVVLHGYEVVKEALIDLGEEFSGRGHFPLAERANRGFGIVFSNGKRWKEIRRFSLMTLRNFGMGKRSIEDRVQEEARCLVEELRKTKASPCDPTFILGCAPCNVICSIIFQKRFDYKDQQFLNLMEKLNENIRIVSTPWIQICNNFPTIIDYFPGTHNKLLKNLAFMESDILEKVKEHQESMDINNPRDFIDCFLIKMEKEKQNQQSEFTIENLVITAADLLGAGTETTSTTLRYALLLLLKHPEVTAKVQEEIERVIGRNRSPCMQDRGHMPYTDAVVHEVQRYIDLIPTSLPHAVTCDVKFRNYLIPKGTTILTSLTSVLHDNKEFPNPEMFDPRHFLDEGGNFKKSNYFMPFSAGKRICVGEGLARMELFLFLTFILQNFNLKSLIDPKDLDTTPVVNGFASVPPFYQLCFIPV
Cav3 T inh: Cav3.2 calcium influx blockers – cell-based, Fluo-4 calcium fluorescence, FDSS, MLSMR library, primary screen; Voltage-dependent T-type calcium channel subunit alpha-1H (Homo sapiens), O95180; Cav3.2-expressing cells; hits give low values; B-score at 10 µM; 4% of 100,000 active; AID 449739, 2010;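 active means single-dose well whose peak fluorescence ratio is a statistical outlier from its plate by either plate-standardised score or position-corrected B-score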
CYP2C19 act: human CYP2C19 activators, primary screen, biochemical, luminescence | activation factor at 5 µM | AID 1025, 2008 | 96,000 tested, under 10 active | recombinant CYP2C19, luciferin-H EGE luminescence; hits give high values; 0 = fully inhibited enzyme, 1 = untreated enzyme;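 active means activation factor of at least 2 at 5 µM in the primary screen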;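 further: 0 = wells with 2.5 mM tranylcypromine and 1 = vehicle-only wells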
CYP2C9 inhib: blockers of cytochrome P450 2C9 activity – biochemical, luminescence, ADME assay, primary screen. 20% of 96,000 active. P11712. inhibition, % at 5 µM. CYP2C9 Supersomes, luciferin-H conversion;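 active means blocking of liver enzyme CYP2C9 beyond about 50% at 5 µM, limit read from the data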
The depositor's hits bear a star; / = not tested or not shown. An excerpt weighted towards active compounds, which were near 27% of everything screened.

SMILES	CYP2C9 act	CYP2C19 inhib	Cav3 T inh	CYP2C19 act	CYP2C9 inhib
Nc1nc(NCc2ccco2)nn1-c1ccccc1	1	4.4	-0.335	1	0.2
CCN1CCN(Cc2ccc(NC(=O)c3cc(NC(=O)c4cncc(-c5ccc(C#N)cc5)c4)cc(OC)c3)cc2C(F)(F)F)CC1	/	/	0.282	/	/
CCc1ccccc1-n1c(SCC(=O)Nc2ccc3c(c2)OCCO3)nc2[nH]ncc2c1=O	0.4	53.9*	0.609	0.5	61.3*
CCOc1ccccc1NC(=O)CCCc1nc2ccccc2c(=O)[nH]1	0.9	25.8	-1.17	0.7	9.0
CCC(C)NS(=O)(=O)c1ccc(OCC(=O)N2CCCCC2)cc1 (stereo not drawn)	1	-0.2	0.648	1	-4.7
COc1ccc(CNC(=O)Cn2nc(C(F)(F)F)c3c2CCC3)cc1	3*	18.2	0.685	0.8	-202.8
CC1(C)CC(=O)C2=C(C1)N=C1c3ccccc3C(=O)C1C2c1ccc(Cl)cc1 (stereo not drawn)	0.1	80.7*	-2.99	0.2	91.9*
Cc1cc(C)c(C#N)c(SCc2ccc(C#N)cc2)n1	1.1	16.4	/	0.8	-7.1
O=c1cc(O)nc(SCc2ccccc2)n1-c1ccc(F)cc1	1	9.9	-0.0254	0.9	1.3
COC(C[C@@H](O)C[C@H](O)COCc1ccccc1)OC	/	/	0.477	/	/
O=C(COC(=O)c1n[nH]c2ccccc12)NC(=O)NC12CC3CC(CC(C3)C1)C2	1	8.2	0.0341	0.9	-1.3
CCOC(=O)Nc1c(C(=O)OC)[nH]c2cccc(OC)c12	0.9	17.3	-0.474	0.8	9.9
O=C(Oc1ccc(Br)cc1C(=S)N1CCCCC1)c1cc([N+](=O)[O-])cc([N+](=O)[O-])c1	1	61.8*	-1.25	0.4	0.0
CC1CCN(C(=O)CSc2nc3ccccc3s2)CC1	0.4	56.6*	/	0.4	63.4*
CC(C)C(=O)NC(c1ccccc1Cl)c1c(O)ccc2ccccc12 (stereo not drawn)	0.9	21.9	0.846	0.8	12.0
O=C(O)C1CCN(C(=O)NC2CCCCC2)CC1	0.9	-3.8	0.612	1	5.0
Cc1c(NC(=O)CSc2nc3ccccc3n2C)c(=O)n(-c2ccccc2)n1C	2.1*	1.3	-0.0236	1	-106.0
CCOC(=O)C1=C(c2ccccc2)N=C2SCC(=O)N2C1c1ccc(OC)c(OC)c1 (stereo not drawn)	0.8	10.3	0.705	0.9	20.8
CC(C)CNS(=O)(=O)c1ccc(S(=O)(=O)NC2CCOC(C)(C)C2)cc1 (stereo not drawn)	/	/	0.332	/	/
Cc1nn(Cc2ccccc2)c(N)c1-c1ccccc1	0.8	63.2*	0.161	0.4	20.7
COc1ccccc1C(=O)NCCCn1cc(Br)c(C)n1	0.8	73.1*	0.382	0.3	20.8
COc1cccc(CNC(=O)Cn2c(=O)oc3ccccc32)c1OC	1	65.6*	-0.776	0.3	4.0
O=C(Nc1nc(-c2ccccc2)cs1)C1CCCCN1S(=O)(=O)c1ccccc1 (stereo not drawn)	0.1	72.3*	-1.76	0.3	92.5*
COC(=O)c1ccc(CSc2ccc3nnc(-c4ccccn4)n3n2)o1	0.8	20.2	1.78	0.8	21.0
CCN1c2ccccc2-c2nc3ccccc3n2C1c1ccccn1 (stereo not drawn)	0.7	10.3	-2.45	0.9	34.1
SMILES	CYP2C9 act	CYP2C19 inhib	Cav3 T inh	CYP2C19 act	CYP2C9 inhib
COc1ccc(-n2c(=S)[nH]c3ccccc32)cc1	1.6	53.8*	-0.0874	0.5	-63.5
CCOC(=O)c1oc2nc(CC(C)C)c3c(c2c1N)CCC3	1.1	23.0	-0.79	0.8	-9.1
CC(=O)c1cccc(NS(=O)(=O)c2cc(OCC(N)=O)c(C)cc2Cl)c1	0.7	13.3	-0.125	0.9	27.6
CC(C)CC(c1nnnn1C(C)C)N1CCN(c2cccc(Cl)c2)CC1 (stereo not drawn)	0.6	7.5	-3.51*	0.9	36.3
O=C(CCCn1c(=O)[nH]c2cc(Cl)ccc2c1=O)NCCCN1CCCC1=O	0.9	-12.5	0.0711	1.1	11.6
CCn1c(SCC(=O)NCc2cccs2)nnc1-c1cccs1	0.9	36.0	0.461	0.6	9.2
Cc1ccccc1C(=O)Oc1ccc(Br)cc1C(=S)N1CCCC1	0.6	52.0*	-2.33	0.5	41.2
Cc1csc(NC(=O)C2CCCN(S(=O)(=O)c3ccc(Br)s3)C2)n1 (stereo not drawn)	0.1	92.3*	/	0.1	93.9*
O=C(CSCc1ccccc1Cl)N1CCN(c2ccccn2)CC1	0.2	87.2*	-0.521	0.1	85.0*
COc1ccc(OCC(=O)Nc2ccc(C)cc2)cc1	0.5	81.8*	0.466	0.2	52.0*
